Source: PubChem BioAssay (several laboratories)
tim10-1 inh: growth inhibitors of tim10-1 mutant yeast, primary screen, luminescence, uHTS | 330,000 compounds, 2.2% hits | AID 463190, 2010 | inhibition, % at 20 µM | S. cerevisiae tim10-1 ts strain growth, BacTiter-Glo, 24 h;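 active = inhibition of at least 40%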;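 note: mutant grown at 25 °C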
SKKanGAS inh: S. pyogenes SKKanGAS growth inhibitors in kanamycin, primary screen, streptokinase expression inhibitor project, SKKanGAS strain, BacTiter-Glo luminescence | 300,000 compounds, 1.3% hits | 6 h | inhibition, % at 7.5 µM | AID 1662, 2009;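 active = mean replicate score, as percent of positive control median, at least 50; inconclusive = mean below 50 but one replicate at or above 50; inactive = mean and every replicate below 50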;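 note: strain carries kanamycin resistance gene driven by streptokinase promoter and grows in 40 µg/ml kanamycin; loss of luminescence reflects streptokinase promoter inhibition or plain growth inhibition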
tim23-1 inh: growth inhibitors of tim23-1 mutant yeast, primary screen, luminescence, uHTS; S. cerevisiae tim23-1 growth, BacTiter-Glo luminescence, 24 h; inhibition, % at 20 µM; 330,000 compounds, 1.3% hits;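 active = growth inhibition of the mutant yeast at or above 50%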;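 note: temperature-sensitive mutant grown at 25 °C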
TIM10 inh: growth inhibitors of isogenic TIM10 control yeast, primary screen, counter-screen for tim10-1 yeast inhibitor project, luminescence, uHTS; S. cerevisiae TIM10 strain growth, BacTiter-Glo luminescence, 24 h; inhibition, % at 10 µM; 330,000 compounds, 1.4% hits;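 active = inhibition of 40% or more at the single tested concentration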;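 note: wild-type TIM10 isogenic control strain grown at permissive 25 °C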
NALP1 inh: NALP1 inflammasome inhibitors in reconstituted yeast, colorimetric, S. cerevisiae, triplicate retest | S. cerevisiae NALP1/ASC/caspase-1 growth, X-gal OD620, 72 h | inhibition, % at 10 µM | 280,000 compounds, 0.61% hits; in the data active = inhibition mostly above about 24%, no sharp cut-off; inactive = mostly below about 32%
NLRP3 yeast inh: NALP3 inflammasome inhibitors in reconstituted yeast, primary screen, luminescence, uHTS | Yeast reconstituted NLRP3/ASC/caspase-1, beta-gal luminescence, 24 h | inhibition, % at 10 µM | 330,000 compounds, 0.39% hits;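 active = inhibition of 50% or more; inactive = inhibition below 50%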
tim10-1 conf: growth inhibitors of tim10-1 mutant yeast, confirmation, single concentration, luminescence, S. cerevisiae. shares compounds with tim10-1 inh. S. cerevisiae tim10-1 ts strain growth, BacTiter-Glo, 24 h. inhibition, % at 20 µM. 7,400 compounds, 56% hits. AID 463213, 2010;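 active = inhibition of yeast growth at or above a set limit in either of two repeat tests at 20 µM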;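 note: tim10-1 mutant grown at permissive 25 °C to find synthetic lethal compounds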
A number is an active result; 0 = inactive; ? = inconclusive; - = not tested or not shown. In the library only some 4.9% were active in any assay of this set; here they are far more common.

SMILES | tim10-1 inh | SKKanGAS inh | tim23-1 inh | TIM10 inh | NALP1 inh | NLRP3 yeast inh | tim10-1 conf
COc1cccc(N(CC(=O)NC2CCCCC2)C(=O)CCCC(=O)Nc2ccccn2)c1 | 0 | 0 | 0 | 0 | 0 | 0 | -
Cc1cc(/C=C(\C#N)C(=O)NC2CC2)c(C)[nH]1 | 0 | 0 | 0 | 0 | 0 | 0 | -
CC(C)Cn1c(=O)c2c(nc3n2CCCN3Cc2ccccc2)n(C)c1=O | 42 | 0 | 0 | 0 | 0 | 0 | 0
Cc1ccc(C(=O)N2CCN(c3ccc([N+](=O)[O-])cc3-n3cccc3)CC2)cc1 | 0 | 0 | 0 | 0 | - | 0 | -
CCOc1ccc(-n2ccnc(SCC(=O)NCc3cccc(OC)c3)c2=O)cc1 | 43 | 0 | 0 | 0 | - | 0 | 0
CC(=O)Nc1nc2ccccc2n1Cc1ccccc1Cl | 46 | 52 | 0 | 0 | 0 | 0 | 0
Cc1nc(NCc2ccco2)c2c3c(sc2n1)CCC3 | 0 | 0 | 0 | 0 | 0 | 0 | -
COCCCN1C(=O)C2C(C(=O)Nc3cccc(Cl)c3)C3C=CC2(O3)C1C(=O)NC1CCCCC1 (stereo not given) | 0 | 0 | 0 | 0 | 0 | 0 | -
COC(C/C=C/C(=O)COCc1ccccc1)OC | 46 | 0 | 0 | 0 | - | 0 | 41
COc1ccc(/C=N/NC(=O)CCn2c3ccccc3c3ccccc32)cc1O | 45 | 0 | 0 | 0 | 0 | 0 | 0
Cc1cccc(N2CCN(C(=O)C3CCN(S(=O)(=O)c4cccc5nsnc45)CC3)CC2C)c1 (stereo not given) | 40 | 0 | 0 | 0 | 0 | 0 | 0
OCC[C@@H]1C[C@H](O)[C@@H](O)[C@@]2(CCCc3ccccc3O2)O1 | 0 | 0 | 0 | 0 | 0 | 0 | -
Cc1ccccc1NC(=O)c1cc(N)ccc1N1CCCCC1 | 41 | - | 0 | 0 | 0 | 0 | 32
CS(=O)(=O)NNC(=O)Cn1nnc(-c2ccc(OCc3ccccc3Cl)cc2)n1 | 0 | 0 | 0 | 0 | - | 0 | -
Cc1ccc(S(=O)(=O)N2CCN(c3ccccc3)CC2)s1 | 0 | - | 0 | 0 | - | 0 | -
NC1=NS(=O)(=O)NC1c1cccc(Cl)c1 (stereo not given) | 0 | 0 | 0 | 0 | 0 | 0 | -
CC(=C\c1ccco1)/C=C(\C#N)C(=O)NCCc1c[nH]c2ccccc12 | 43 | 0 | 0 | 0 | 0 | 0 | 42
Cc1ccn2cc(C(=O)Nc3nnc(C)s3)nc2c1 | 0 | 0 | 0 | 0 | 0 | 0 | -
CCN(CC)c1ncccc1C(=O)NCc1cccs1 | 0 | 0 | 0 | 0 | 0 | 0 | -
O=C(CSc1nnc(-c2ccccn2)n1Cc1ccco1)c1ccccc1 | 0 | 0 | 0 | 0 | 0 | 0 | -
CN1/C(=C\C(=O)COC(=O)CN2C(=O)C3CC=CCC3C2=O)C(C)(C)c2ccccc21 (stereo not given) | 41.7 | 0 | 0 | 0 | 0 | 0 | 0
COc1ccc(-n2nc(C(=O)NCC(=O)Nc3ccc(F)cc3)c3ccccc3c2=O)cc1 | 0 | 0 | 0 | 0 | 0 | 0 | -
O=C(Nc1cc(Sc2ccccn2)cc([N+](=O)[O-])c1)c1cccc(F)c1 | 44 | 0 | 0 | 0 | 0 | 0 | 53
CCOC(=O)c1c(NC(=O)/C=C/c2ccc(C)o2)sc(C)c1C | 46 | 0 | 0 | 0 | 0 | 0 | 0
O=C(CSc1nnnn1-c1cccc(F)c1)NC1CC1 | 0 | - | 0 | 0 | - | 0 | -
SMILES | tim10-1 inh | SKKanGAS inh | tim23-1 inh | TIM10 inh | NALP1 inh | NLRP3 yeast inh | tim10-1 conf
Cc1ccc(CNC(=O)COC(=O)c2cc(=O)[nH]c3ccccc23)cc1 | 0 | - | 0 | 0 | - | 0 | -
Cc1cc(N2CCN(c3ccccc3)CC2)n2cc(-c3ccccc3)nc2n1 | 0 | 0 | 0 | 0 | 0 | 0 | -
COc1ccc2[nH]c(=O)c(CN(C3CCCCC3)C(c3nnnn3Cc3ccco3)C(C)C)cc2c1 (stereo not given) | 41.4 | 0 | 0 | 0 | 0 | 0 | 0
COc1ccc(-c2nnc(NC(=O)c3ccc(S(=O)(=O)N4CCc5ccccc5C4)cc3)o2)cc1 | 44 | 94 | 0 | 0 | 0 | 0 | 39
Cc1c(C(=O)OC2CCCCC2)sc2nc[nH]c(=O)c12 | 40.2 | 0 | 0 | 0 | 0 | 0 | 0
CCc1ccc(-c2csc(NC(=O)C3CC(=O)N(c4ccc5c(c4)OCCO5)C3)n2)cc1 (stereo not given) | 47 | 0 | 0 | 0 | 0 | 0 | 0
COc1ccc(NC(=O)CCOc2ccccc2F)cc1S(=O)(=O)N1CCCCC1 | 0 | - | 0 | 0 | - | 0 | -
Cc1ccc(/C=N/NC(=O)CSCc2ccc(Cl)cc2)cc1 | 40 | 0 | 0 | 0 | 0 | 0 | 0
COc1ccc(-c2cc(-c3ccc(Cl)cc3)n[nH]2)c(O)c1 | 41 | ? | 0 | 0 | 0 | 0 | 45
O=c1[nH][nH]c(-c2ccccc2O)c1C(C[N+](=O)[O-])c1ccccc1 (stereo not given) | 45 | 0 | 0 | 0 | - | 0 | 0
CCOC(=O)N1CCN(C(=O)Nc2ccc3nc(C)sc3c2)CC1 | 0 | 0 | 0 | 0 | 0 | 0 | -
Cc1cc(Cl)ccc1Oc1ccccc1C(=O)CC#N | 52 | 0 | 0 | 0 | 0 | 0 | 38
Cc1cccc(C(=O)O/N=C2\CCCc3ccccc32)c1 | 44 | 0 | 0 | 0 | 0 | 0 | 36
N#C/C(=C\C=C\c1ccccc1)c1nc(-c2ccc(Cl)cc2)cs1 | 0 | 0 | 0 | 0 | 0 | 0 | -
CC(=O)Nc1ccc(S(=O)(=O)NNc2cccc(C)c2)cc1 | 0 | 0 | 0 | 0 | 0 | 0 | -
O=C(CC(Sc1ccc(Br)cc1)C(=O)O)c1ccc(F)cc1 (stereo not given) | 42 | 0 | 0 | 0 | 0 | 0 | 0
CCOP(=O)(NC12CC3CC(CC(C3)C1)C2)NC12CC3CC(CC(C3)C1)C2 | 40 | 0 | 0 | 0 | 0 | 0 | 0
CCn1c(-c2csc3c2CCC(C)C3)n[nH]c1=S (stereo not given) | 48 | 0 | 0 | 0 | 0 | 0 | 0
CC1(c2ccc(OC(F)F)cc2)NC(=O)N(CC(=O)Nc2ccc(Cl)cc2F)C1=O (stereo not given) | 0 | 0 | 0 | 0 | 0 | 0 | -
c1ccc(CN2CCC(N3CCN(Cc4ccc5c(c4)OCO5)CC3)CC2)cc1 | 0 | 0 | 0 | 0 | - | 0 | -
CCOc1ccc(C(=O)CC(Sc2ccc(C)cc2)C(=O)O)cc1 (stereo not given) | 0 | 0 | 0 | 0 | 0 | 0 | -
O=C(COc1ccc([N+](=O)[O-])cc1)Nc1nc(-c2ccccn2)cs1 | 41.7 | 57.2 | 0 | 0 | - | 0 | 0
Cc1ccc(C(O)P(=O)(OCCC(C)C)c2ccc(N(C)C)cc2)cc1 (stereo not given) | 41.1 | 0 | 0 | 0 | 0 | 0 | 0
N#Cc1cc2ccccc2n2nnnc12 | 0 | 0 | 0 | 0 | 0 | 0 | -
CCc1noc(C)c1C(=O)OC(C)C(=O)Nc1ccc(Cl)cn1 (stereo not given) | 0 | - | 0 | 0 | - | 0 | -
COc1cccc(/C=N/NC(=O)CNC(=O)c2ccc3c(c2)OCCO3)c1O | 0 | 0 | 0 | 0 | 0 | 0 | -
O=C(NC(=S)NC1CCS(=O)(=O)C1)c1ccccc1 (stereo not given) | 0 | 0 | 0 | 0 | 0 | 0 | -
